# Experimental data: the supplement of paper PMC6555819
# Legend:
# Test in all cases: PBM binding z-score (relative to random genomic background probes); higher = stronger binding; sequences stand for … in GC…GCGATTGACAGCGTAGAATGAAGG
# [1] = tested on: FXR:RXRa (NR concentration 270 nM, RXRa partner concentration 90 nM)
# Outline: (§1)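 Regression normalization was applied to scanned fluorescence from custom Agilent 4×180K protein-binding microarrays. Before scanning, arrays were incubated 1 h with ligand-free nuclear receptor dimers, and binding was detected with antibodies against each partner (one per run). Binding z-scores use the random background probes as reference.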
# [2] = tested on: LXRa:RXRa (NR concentration 270 nM, RXRa partner concentration 90 nM)
# Outline: as §1
# [3] = tested on: LXRa homodimer (NR concentration 270 nM)
# Outline: as §1
# [4] = tested on: LXRb:RXRa (NR concentration 270 nM, RXRa partner concentration 90 nM)
# Outline: as §1
# [5] = tested on: LXRb homodimer (NR concentration 270 nM)
# Outline: as §1
# [6] = tested on: PPARa:RXRa (NR concentration 270 nM, RXRa partner concentration 90 nM)
# Outline: as §1
# [7] = tested on: PPARg:RXRa (NR concentration 180 nM, RXRa partner concentration 90 nM)
# Outline: as §1
# [8] = tested on: PPARg:RXRa 270nM:90nM, anti-RXR (NR concentration 270 nM, RXRa partner concentration 90 nM)
# Outline: as §1
# [9] = tested on: PPARg:RXRa 30nM:10nM, anti-RXR (NR concentration 30 nM, RXRa partner concentration 10 nM)
# Outline: as §1
# [10] = tested on: PPARg:RXRa 90nM:30nM, anti-RXR (NR concentration 90 nM, RXRa partner concentration 30 nM)
# Outline: as §1
# [11] = tested on: PPARg:RXRa DBDmut IVT, anti-RXR (DBD mutation: RXRa K156A/R161A, NR concentration 270 nM, RXRa partner concentration 90 nM)
# Outline: as §1
# [12] = tested on: PPARg:RXRa IVT, anti-PPARg (NR concentration 270 nM, RXRa partner concentration 90 nM)
# Outline: as §1
# [13] = tested on: PPARg DBDmut:RXRa IVT, anti-PPARg (DBD mutation: PPARg1 K132A/R137A, NR concentration 270 nM, RXRa partner concentration 90 nM)
# Outline: as §1
# [14] = tested on: PPARg DBDmut IVT, anti-PPARg (DBD mutation: PPARg1 K132A/R137A, NR concentration 270 nM)
# Outline: as §1
# [15] = tested on: PPARg homodimer (NR concentration 180 nM)
# Outline: as §1
# [16] = tested on: PXR:RXRa (NR concentration 270 nM, RXRa partner concentration 90 nM)
# Outline: as §1
# [17] = tested on: PXR homodimer (NR concentration 270 nM)
# Outline: as §1
# [18] = tested on: RARa:RXR (NR concentration 270 nM, RXRa partner concentration 90 nM)
# Outline: as §1
# [19] = tested on: RARa homodimer (NR concentration 270 nM)
# Outline: as §1
# [20] = tested on: RARb:RXRa (NR concentration 270 nM, RXRa partner concentration 90 nM)
# Outline: as §1
Sequence,PBM binding z-score [1],PBM binding z-score [2],PBM binding z-score [3],PBM binding z-score [4],PBM binding z-score [5],PBM binding z-score [6],PBM binding z-score [7],PBM binding z-score [8],PBM binding z-score [9],PBM binding z-score [10],PBM binding z-score [11],PBM binding z-score [12],PBM binding z-score [13],PBM binding z-score [14],PBM binding z-score [15],PBM binding z-score [16],PBM binding z-score [17],PBM binding z-score [18],PBM binding z-score [19],PBM binding z-score [20]
CGAACTAGGTCATCCAGGACAGGGAATACATTGA,4.45,2.35,0.51,1.85,0.035,4.75,7.8,6.18,3.9,5.82,7.79,8.34,3.98,2.59,1.77,1.6,0.593,2.36,0.244,3.78
AGAAGGAGGTTATTAAGATCAGGGAATTGCGGTC,1.12,1.36,0.522,1.46,0.654,2.01,1.01,1.31,0.314,0.827,2,1.6,0.512,-0.349,1.37,1.2,1.24,0.985,1.65,1.26
ATCTCTAGGTAAAAGTTCATTGAATCCCGAGGAT,2.13,3.38,4.04,2.13,1.06,4.7,8.45,7.53,7.5,8.69,1.93,3.85,1.8,0.918,1.37,3.67,3.67,2.6,0.624,2.84
AGTCAAAGTTCATCTAGGTTACGTAAGATATGCT,6.68,6.16,6.06,3.95,2.11,4.96,6.9,6.6,4.02,5.95,1.81,4.48,1.59,1.1,2.63,5.66,10.7,4.25,1.94,4.99
CTACCAACGTGAACAAGGTCGTTGATTACTATTC,0.409,0.657,0.667,1.48,0.184,1.22,0.42,0.167,-0.0638,0.0634,0.278,0.249,0.577,1.06,0.913,1.72,1,1.4,0.795,0.631
CGTGAAAGTTCAACTAAGGTAACGTAAAGCACGC,6.32,6.09,4.26,3.89,1.84,4.98,3.58,4.78,1.6,3.39,-0.0451,1.86,0.513,0.603,2.63,5.31,3.52,3.81,1.22,5.19
ATATGAAGGTTAAGGGTCATTCAGGTTGGTTCGC,5.91,5.46,3.32,4.85,1.14,5.8,8.33,7.73,5.9,8,2.29,4.44,1.32,1.46,3.39,5.84,2.27,6.97,1.13,4.19
TCATCTAGGTAAATGCTAGGTGAAAGTCCGATCT,0.554,0.411,0.0508,0.263,-0.0728,1.17,0.51,2.29,3.44,2.92,3.81,3.11,1.09,0.995,0.213,0.375,-0.263,0.578,-0.0135,0.219
CAGACTGGGGCAAAGGTTACCATACTCAGTACGA,2.11,2.13,0.0267,2.49,-0.226,5.94,10.9,8.6,9.03,10.1,5.78,6.11,0.811,-0.289,1.61,2.57,0.354,3.86,0.632,2.66
AGAACGAGGGCACGCCGAGTTGATAGCAGAGTAG,0.906,0.551,-0.503,0.0965,-0.66,2.36,2.1,1.92,0.0797,0.871,3.84,4.08,0.68,-0.645,0.0729,1.38,0.119,0.82,-0.438,2.57
GATACAGGGTCAGCTAGAGGCCAGAATATGGAAA,4.72,2.63,-0.176,2.61,-0.466,4.48,3.78,3.14,1.04,2.25,0.991,2.56,-0.253,-0.217,2.63,3.24,0.115,4.04,0.657,4.02
GTACCAAGGTGAATAGGTCGTTGTTGAGTAGGCG,0.827,0.686,-0.152,0.303,-0.821,2.07,1.18,1.21,0.0125,0.678,1.9,2.74,0.246,-0.308,1.31,0.708,-0.604,1.5,0.154,1.91
TCATATAGGTAAATGCTAGGTGAAAATCCGATCT,0.903,0.851,0.275,0.71,0.611,1.17,0.91,1.95,4.01,3.06,3.71,2.37,1.79,1.14,1.06,0.505,0.518,0.922,1.61,0.432
AATACAGGTTCATCGTAGGCCAGAGTACGCACAG,3.44,4.91,1.85,2.3,0.451,3.19,1.67,1.31,0.478,0.764,0.0837,0.966,1.55,1.09,0.907,3.55,1.4,2.46,0.533,1.8
CGAACTAGGTCAAGGACACTGAATCTCCGCACGC,3.6,2.34,0.392,1.61,-0.129,4.59,7.39,6.12,3.48,5.6,8.19,8.2,2.38,0.508,1.58,1.44,0.0266,1.97,0.291,4.04
CCTACTGGGCCATAAAGGTCATTGATGCCGATAA,3.55,4.42,3.57,4.21,0.574,4.79,4.32,4.68,2.1,4.45,3.2,4.78,-0.0892,0.0735,1.94,4.87,2.7,4.9,0.376,3.89
GCTAGCAGGCCATTCGGGTCACTCAATGACGGGC,1.03,0.603,-0.377,0.577,-1.07,1.9,0.695,0.555,-0.392,0.105,1.31,1.58,-0.52,-0.659,0.0772,1.83,1.45,1.71,-0.872,1.96
TCTTGTAGATCAATACAGGTTAAGAAAGTGCGCT,0.747,2.01,0.393,1.23,0.0132,1.29,0.19,1.49,2.99,2.11,2.28,1.23,0.912,1.31,1.18,1.76,0.308,1.1,0.461,0.5
CGTCCAAGGTCAAAGGTCAGTGCAGAGATGACGG,8.41,7.01,3.67,6.47,1.91,7.1,10.5,9.08,8.16,9.41,3.55,5.49,1.33,1.29,4.31,7.08,2.79,9.23,3.59,5.77
TGCCAAAGTTCAAAGGTAACGTAAGTATCCACAC,7.28,6.4,4.65,4.85,1.81,5.9,7.61,7.16,4.42,6.78,-0.203,3.58,0.542,1.37,4.73,6.14,4.67,7.24,1.95,5.19
CGTCCAAGGTCATAGGAGATCAGTGAAGACAGAT,6.93,5.5,1.32,3.92,0.511,5.4,4.74,4.9,2.45,3.71,3.22,3.43,1.2,0.671,2.99,4.44,1.37,4.47,0.926,4.89
ATCTCTAGGTTAAGTTCAGTGAAAGATCGATAGA,1.78,2.76,1.8,1.49,1.76,2.41,1.87,2.34,1.11,1.83,3.77,3.34,1.74,1.46,2.01,2.47,2.53,1.75,1.83,2.61
CCTAGCAGGCCAATCTGGGTCAGTCAAGGCTTGA,0.816,0.419,-0.663,0.0551,-1.41,1.97,0.228,0.88,-0.729,0.114,3.27,3.61,-0.788,-1.02,-0.0146,0.0599,-0.751,0.0549,-0.68,1.28
GCTGCTATGTCAACTGATGGTCAGCTAAAGCTCG,-0.296,-0.497,-0.849,-0.37,-0.729,-0.283,-0.143,-0.387,-0.655,-0.456,0.616,-0.0594,-1.42,-1.27,-1.18,-0.32,-0.913,-0.149,-1.19,0.753
TCAAATAGGTAAACAGGTGAAAGTCCGTAAGTTA,0.954,0.935,0.164,0.968,-0.112,2.28,2.64,3.76,4.64,4.28,4.13,3.99,0.833,0.995,1.07,0.682,0.0929,1.16,1.7,0.892
CAAACTAGGTCAAGGTCAAAATCGGTTTGTGCCA,6.5,5.02,3.14,4.66,1.58,6.16,9.66,7.73,6.38,7.81,8.64,9.04,2.23,3.4,2.8,4.7,1.74,4.78,1.1,5.1
CCGAGTAGGTTATGGGGCAATCAGGCAACGGTGA,0.219,0.461,0.13,0.86,-0.142,2.37,3.61,4.62,2.23,4.39,3.71,3.81,-0.0155,-0.785,0.948,0.118,-0.0981,0.631,0.26,1.11
CATAGTTGGTCAGGAGGTCACACACCGGATATGA,3.73,3.38,1.98,3.28,0.669,4.18,3.64,3.65,1.73,3.1,1.15,3.71,1.32,0.996,3.84,4.52,1.13,5.4,1.99,3.73
CACACTAGGTCAAGGTCAAAGTCGGTTTGTGCCA,7.12,6.07,5.26,4.87,2.5,5.71,8.74,7.44,5.6,7.61,7.8,8.02,6.91,5.72,7.79,5.54,4.08,5.87,3.51,5.03
